Results filed as inconclusive are left out. Calls of active or inactive are those of the source. The call rests on the fitted dose curve; in most records, active means well fitted cell-killing curve with a large enough effect; inconclusive means small, poorly fitted or top-dose-only effect, or effect the other way; inactive means no such curve, though single readings can be large or run the other way.
Test: Quantitative High-Throughput drug screen in 47 multiple myeloma cell lines against the NCATS MIPE library collection: MMM1_PLB cell viability assay (AID 1918976); further: nearly all actives have a fitted effect of over 35% in size
Conditions: MMM1 myeloma cells viability, CellTiter-Glo, 48 h
Method in brief: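 ATP-based CellTiter-Glo luminescence after 48 h drug exposure (37 °C, 5% CO2) of 500 myeloma cells per well. DMSO-only wells set 100% viability, media-only wells 0%; MIPE 4.0 library added by pin tool.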
Potency means the concentration at half of the fitted maximal effect.

Compound	Potency
COc1ccc2c(c1OC)CN1CCc3cc4c(cc3C1C2)OCO4 (configuration not stated)	26.4 µM (active)
CNC(=O)N1N=C(c2ccc(N)cc2)c2cc3c(cc2CC1C)OCO3 (configuration not stated)	14.8 µM (active)
CN(C)CCc1ccc(O)cc1	1.66 µM (active)
CC1=C2C[C@@H]3[C@@H](CC=C4C[C@@H](O)CC[C@@]43C)[C@@H]2CC[C@]12O[C@H]1C[C@H](C)CN[C@H]1[C@H]2C	9.35 µM (active)
C[C@@H]1[C@@H](CC(C[C@H]2O[C@@H]3O[C@]4(C)CC[C@@H]5[C@H](C)CC[C@@H]([C@H]2C)[C@@]35OO4)C[S+](=O)([O-])c2ccc(COC(=O)N(C)C)cc2)O[C@@H]2O[C@]3(C)CC[C@H]4[C@H](C)CC[C@@H]1[C@@]24OO3 (some centres not stated)	0.148 µM (active)
CN(C)[C@@H]1C(=O)C(C(N)=O)=C(O)[C@@]2(O)C(=O)C3=C(O)c4c(O)cccc4[C@@](C)(O)[C@H]3C[C@@H]12	8.33 µM (active)
Fc1ccc(C(OCCN2CCN(CCCc3ccccc3)CC2)c2ccc(F)cc2)cc1	14.8 µM (active)
C=C(C)[C@H]1Cc2c(ccc3c2O[C@@H]2COc4cc(OC)c(OC)cc4[C@@H]2C3=O)O1	0.166 µM (active)
Cn1c(CCCC(=O)O)nc2cc(N(CCCl)CCCl)ccc21	10.5 µM (active)
N[C@@H](Cc1ccc(N(CCCl)CCCl)cc1)C(=O)O	4.69 µM (active)
Cc1sc2c(c1C)C(c1ccc(Cl)cc1)=N[C@@H](CC(=O)OC(C)(C)C)c1nnc(C)n1-2	1.05 µM (active)
C#CCN(C)[C@H](C)Cc1ccccc1	2.96 µM (active)

Reference: PubChem BioAssay (NCATS)
